# Laboratory results: publication PMC7862700, “An all-to-all approach to the identification of sequence-specific readers for epigenetic DNA modifications on cytosine”
# Key:
# Assay in all cases: DAPPL (digital affinity profiling via proximity ligation, sequencing); 10 mM Tris-HCl pH 7.5, 50 mM NaCl, 1 mM DTT, 4% glycerol, room temperature, 30 min; GST-TFs on glutathione beads, 16-mer random dsDNA library, 0.1% formaldehyde crosslink after washing; high values mean tight binding
# FLI1 = molecular target: T1, FLI1 (Homo sapiens, UniProt Q01543 1-452); conditions: protein: recombinant; tags: N-terminal GST; dsDNA, one strand shown
# T1 sequence: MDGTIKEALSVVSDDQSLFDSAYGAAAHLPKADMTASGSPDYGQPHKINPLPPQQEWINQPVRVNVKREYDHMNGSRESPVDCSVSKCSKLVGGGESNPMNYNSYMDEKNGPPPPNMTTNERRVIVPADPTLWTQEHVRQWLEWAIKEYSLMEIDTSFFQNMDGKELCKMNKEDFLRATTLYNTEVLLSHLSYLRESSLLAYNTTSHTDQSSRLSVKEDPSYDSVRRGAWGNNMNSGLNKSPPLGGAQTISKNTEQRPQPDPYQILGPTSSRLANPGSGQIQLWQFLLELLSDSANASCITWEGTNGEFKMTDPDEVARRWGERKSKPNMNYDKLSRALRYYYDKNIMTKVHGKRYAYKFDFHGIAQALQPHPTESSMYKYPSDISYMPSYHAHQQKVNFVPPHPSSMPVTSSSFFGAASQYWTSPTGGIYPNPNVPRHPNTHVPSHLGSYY
# Summary of the method: (§1)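 Beads coated with glutathione captured GST-fused human transcription factors that had been expressed in yeast, and the factors were then given DNA barcodes and pooled with a tag-only sample. The pools were incubated with 200 nmole of a random double-stranded 16-mer DNA library in Tris/NaCl/DTT/glycerol buffer for 30 min at room temperature, washed, crosslinked with 0.1% formaldehyde and proximity-ligated with BsaI/T4 ligase at 37 °C for 1 h. PCR amplification and Illumina NextSeq500 sequencing came last. Binding signal is each hexamer's read frequency for a factor divided by its frequency for the tag-only sample.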
# ELK1 = molecular target: T2, ELK1 (Homo sapiens, UniProt P19419 1-428); conditions: protein: recombinant; tags: N-terminal GST; dsDNA, one strand shown
# T2 sequence: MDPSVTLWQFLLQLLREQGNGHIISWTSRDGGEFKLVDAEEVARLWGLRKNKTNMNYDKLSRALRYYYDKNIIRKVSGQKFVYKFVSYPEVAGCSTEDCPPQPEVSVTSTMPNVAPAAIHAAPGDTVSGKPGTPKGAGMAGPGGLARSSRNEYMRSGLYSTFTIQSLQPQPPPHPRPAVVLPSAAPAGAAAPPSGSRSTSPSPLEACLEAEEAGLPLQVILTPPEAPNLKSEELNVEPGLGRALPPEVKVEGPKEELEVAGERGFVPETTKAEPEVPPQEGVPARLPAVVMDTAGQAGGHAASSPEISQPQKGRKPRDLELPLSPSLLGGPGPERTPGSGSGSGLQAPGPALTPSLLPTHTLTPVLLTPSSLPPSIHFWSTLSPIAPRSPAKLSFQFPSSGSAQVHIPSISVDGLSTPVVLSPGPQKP
# Summary of the method: as §1
# GABPA = molecular target: T3, GABPA (Homo sapiens, UniProt Q06546 1-454); conditions: protein: recombinant; tags: N-terminal GST; dsDNA, one strand shown
# T3 sequence: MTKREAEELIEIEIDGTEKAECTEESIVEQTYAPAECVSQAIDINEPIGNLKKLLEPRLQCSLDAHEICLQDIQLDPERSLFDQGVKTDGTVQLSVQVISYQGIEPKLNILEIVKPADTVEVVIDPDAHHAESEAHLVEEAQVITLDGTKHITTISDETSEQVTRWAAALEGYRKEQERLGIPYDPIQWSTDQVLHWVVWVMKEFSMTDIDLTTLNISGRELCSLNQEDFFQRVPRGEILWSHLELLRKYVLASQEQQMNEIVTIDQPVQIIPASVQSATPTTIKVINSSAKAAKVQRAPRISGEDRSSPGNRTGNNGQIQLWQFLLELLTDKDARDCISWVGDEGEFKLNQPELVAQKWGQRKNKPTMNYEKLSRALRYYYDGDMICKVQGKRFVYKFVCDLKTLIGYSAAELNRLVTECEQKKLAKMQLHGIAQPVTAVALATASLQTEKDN
# Summary of the method: as §1
# ERG = molecular target: T4, ERG (Homo sapiens, UniProt P11308 1-479); conditions: protein: recombinant; tags: N-terminal GST; dsDNA, one strand shown
# T4 sequence: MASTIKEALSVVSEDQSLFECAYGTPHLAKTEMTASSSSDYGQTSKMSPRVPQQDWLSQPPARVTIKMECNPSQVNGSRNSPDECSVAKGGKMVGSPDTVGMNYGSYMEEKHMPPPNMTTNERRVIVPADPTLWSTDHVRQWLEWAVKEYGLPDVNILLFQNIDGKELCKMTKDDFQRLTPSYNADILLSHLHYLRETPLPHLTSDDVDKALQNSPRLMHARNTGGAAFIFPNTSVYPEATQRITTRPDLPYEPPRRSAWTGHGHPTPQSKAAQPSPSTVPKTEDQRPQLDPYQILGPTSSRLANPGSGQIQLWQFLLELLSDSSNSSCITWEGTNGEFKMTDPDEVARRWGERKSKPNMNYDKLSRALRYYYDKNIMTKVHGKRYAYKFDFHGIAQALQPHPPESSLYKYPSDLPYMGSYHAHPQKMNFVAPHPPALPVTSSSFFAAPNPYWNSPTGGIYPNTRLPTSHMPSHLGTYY
# Summary of the method: as §1
# ELF1 = ELF1 (Homo sapiens, UniProt P32519 1-619); conditions: protein: recombinant; tags: N-terminal GST; dsDNA, one strand shown
# ELF1, sequence (P32519 whole entry): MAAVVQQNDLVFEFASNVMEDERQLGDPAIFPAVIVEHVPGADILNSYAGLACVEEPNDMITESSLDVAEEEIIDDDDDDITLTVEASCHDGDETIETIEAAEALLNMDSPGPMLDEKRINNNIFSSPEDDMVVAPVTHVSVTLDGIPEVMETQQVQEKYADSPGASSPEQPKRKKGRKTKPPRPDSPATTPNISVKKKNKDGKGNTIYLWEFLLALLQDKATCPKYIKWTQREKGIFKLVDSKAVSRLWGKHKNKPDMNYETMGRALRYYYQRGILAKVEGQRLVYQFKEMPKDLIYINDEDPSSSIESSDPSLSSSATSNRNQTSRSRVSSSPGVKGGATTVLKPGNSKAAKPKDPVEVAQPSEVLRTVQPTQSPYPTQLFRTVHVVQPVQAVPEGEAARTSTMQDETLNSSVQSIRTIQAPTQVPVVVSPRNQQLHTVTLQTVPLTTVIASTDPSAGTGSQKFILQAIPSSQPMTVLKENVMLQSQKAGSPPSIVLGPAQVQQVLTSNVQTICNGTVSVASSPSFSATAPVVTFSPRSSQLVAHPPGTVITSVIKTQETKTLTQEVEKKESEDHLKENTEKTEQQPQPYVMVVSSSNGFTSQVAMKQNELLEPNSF
# Summary of the method: as §1
# EHF = molecular target: T5, EHF (Homo sapiens, UniProt Q9NZC4 1-300); conditions: protein: recombinant; tags: N-terminal GST; dsDNA, one strand shown
# T5 sequence: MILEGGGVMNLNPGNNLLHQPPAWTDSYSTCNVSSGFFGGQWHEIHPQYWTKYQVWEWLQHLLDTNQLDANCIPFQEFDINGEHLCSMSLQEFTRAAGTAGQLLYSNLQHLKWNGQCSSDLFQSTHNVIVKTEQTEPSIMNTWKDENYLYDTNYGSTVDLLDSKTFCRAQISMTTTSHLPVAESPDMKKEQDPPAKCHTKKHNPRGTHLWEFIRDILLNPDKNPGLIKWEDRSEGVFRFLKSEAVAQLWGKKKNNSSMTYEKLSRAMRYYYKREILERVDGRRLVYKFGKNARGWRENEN
# Summary of the method: as §1
# SPI1 = SPI1 (Homo sapiens, UniProt P17947 1-270); conditions: protein: recombinant; tags: N-terminal GST; dsDNA, one strand shown
# Summary of the method: as §1
# SPIB = SPIB (Homo sapiens, UniProt Q01892 1-262); conditions: protein: recombinant; tags: N-terminal GST; dsDNA, one strand shown
# SPIB, sequence (Q01892 whole entry): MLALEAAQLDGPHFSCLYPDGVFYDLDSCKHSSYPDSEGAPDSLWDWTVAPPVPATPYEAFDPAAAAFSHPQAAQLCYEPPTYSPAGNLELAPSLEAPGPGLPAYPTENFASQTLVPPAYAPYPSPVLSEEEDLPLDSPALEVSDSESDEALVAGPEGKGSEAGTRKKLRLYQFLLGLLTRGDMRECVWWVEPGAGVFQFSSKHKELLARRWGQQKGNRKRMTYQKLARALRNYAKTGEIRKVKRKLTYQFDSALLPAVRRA
# Summary of the method: as §1
# ELK3 = molecular target: T6, ELK3 (Homo sapiens, UniProt P41970 1-407); conditions: protein: recombinant; tags: N-terminal GST; dsDNA, one strand shown
# T6 sequence: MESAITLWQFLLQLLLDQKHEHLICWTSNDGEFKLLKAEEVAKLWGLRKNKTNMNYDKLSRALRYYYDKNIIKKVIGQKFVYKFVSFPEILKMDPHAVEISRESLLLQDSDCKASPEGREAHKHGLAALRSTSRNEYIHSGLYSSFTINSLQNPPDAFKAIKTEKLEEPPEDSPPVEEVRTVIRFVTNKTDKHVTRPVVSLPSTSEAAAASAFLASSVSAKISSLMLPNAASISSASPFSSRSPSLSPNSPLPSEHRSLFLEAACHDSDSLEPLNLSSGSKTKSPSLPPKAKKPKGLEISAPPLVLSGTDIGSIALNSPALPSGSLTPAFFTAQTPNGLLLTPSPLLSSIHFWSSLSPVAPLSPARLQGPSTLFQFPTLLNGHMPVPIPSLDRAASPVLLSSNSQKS
# Summary of the method: as §1
# FEV = molecular target: T7, FEV (Homo sapiens, UniProt Q99581 1-238); conditions: protein: recombinant; tags: N-terminal GST; dsDNA, one strand shown
# T7 sequence: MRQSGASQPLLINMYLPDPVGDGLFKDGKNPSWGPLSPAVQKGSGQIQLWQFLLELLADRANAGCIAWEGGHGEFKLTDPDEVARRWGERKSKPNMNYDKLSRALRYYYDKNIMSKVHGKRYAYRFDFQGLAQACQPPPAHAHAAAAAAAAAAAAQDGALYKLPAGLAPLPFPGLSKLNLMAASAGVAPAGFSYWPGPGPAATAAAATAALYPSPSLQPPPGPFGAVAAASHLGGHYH
# Summary of the method: as §1
# ETV5 = ETV5 (Homo sapiens, UniProt P41161 1-510); conditions: protein: recombinant; tags: N-terminal GST; dsDNA, one strand shown
# ETV5, sequence (P41161 whole entry): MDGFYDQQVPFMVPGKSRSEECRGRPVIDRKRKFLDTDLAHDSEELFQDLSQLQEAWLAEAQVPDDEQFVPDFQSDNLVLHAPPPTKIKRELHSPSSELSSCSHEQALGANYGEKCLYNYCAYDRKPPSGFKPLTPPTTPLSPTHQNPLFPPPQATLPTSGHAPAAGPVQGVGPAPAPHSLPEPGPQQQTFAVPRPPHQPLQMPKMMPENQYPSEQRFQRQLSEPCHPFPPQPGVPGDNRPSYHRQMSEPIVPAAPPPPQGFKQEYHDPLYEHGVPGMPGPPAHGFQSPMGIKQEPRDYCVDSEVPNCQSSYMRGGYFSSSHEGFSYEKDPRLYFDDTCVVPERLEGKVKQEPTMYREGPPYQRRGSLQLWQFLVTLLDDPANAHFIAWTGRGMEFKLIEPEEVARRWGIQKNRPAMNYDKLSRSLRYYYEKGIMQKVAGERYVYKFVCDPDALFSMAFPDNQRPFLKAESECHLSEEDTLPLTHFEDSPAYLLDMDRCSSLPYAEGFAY
# Summary of the method: as §1
# HSF1 = HSF1 (Homo sapiens, UniProt Q00613 1-529); conditions: protein: recombinant; tags: N-terminal GST; chain copies: 3; dsDNA, one strand shown
# HSF1, sequence (Q00613 whole entry): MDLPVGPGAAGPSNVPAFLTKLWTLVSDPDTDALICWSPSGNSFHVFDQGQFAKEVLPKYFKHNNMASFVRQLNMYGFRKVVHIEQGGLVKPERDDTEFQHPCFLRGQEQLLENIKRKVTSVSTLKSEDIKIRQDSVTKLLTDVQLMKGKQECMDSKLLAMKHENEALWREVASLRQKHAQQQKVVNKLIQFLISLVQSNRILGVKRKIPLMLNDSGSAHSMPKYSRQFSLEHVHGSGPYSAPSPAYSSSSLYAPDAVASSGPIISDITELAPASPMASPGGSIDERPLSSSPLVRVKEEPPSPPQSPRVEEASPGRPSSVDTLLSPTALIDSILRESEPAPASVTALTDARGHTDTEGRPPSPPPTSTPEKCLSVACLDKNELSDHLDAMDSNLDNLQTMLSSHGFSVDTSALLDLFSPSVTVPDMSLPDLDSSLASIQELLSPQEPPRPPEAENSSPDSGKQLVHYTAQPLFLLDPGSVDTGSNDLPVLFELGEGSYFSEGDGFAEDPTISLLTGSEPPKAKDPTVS
# Summary of the method: as §1
# SPIC = molecular target: T8, SPIC (Homo sapiens, UniProt Q8N5J4 1-248); conditions: protein: recombinant; tags: N-terminal GST; dsDNA, one strand shown
# T8 sequence: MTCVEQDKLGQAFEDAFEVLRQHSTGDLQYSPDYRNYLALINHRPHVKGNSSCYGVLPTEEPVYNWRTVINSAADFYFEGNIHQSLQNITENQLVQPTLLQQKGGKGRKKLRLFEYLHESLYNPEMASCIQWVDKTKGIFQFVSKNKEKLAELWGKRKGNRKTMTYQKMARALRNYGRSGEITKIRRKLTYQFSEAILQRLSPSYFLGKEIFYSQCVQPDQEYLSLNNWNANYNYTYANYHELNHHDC
# Summary of the method: as §1
# ELF4 = ELF4 (Homo sapiens, UniProt Q99607 1-663); conditions: protein: recombinant; tags: N-terminal GST; dsDNA, one strand shown
# ELF4, sequence (Q99607 whole entry): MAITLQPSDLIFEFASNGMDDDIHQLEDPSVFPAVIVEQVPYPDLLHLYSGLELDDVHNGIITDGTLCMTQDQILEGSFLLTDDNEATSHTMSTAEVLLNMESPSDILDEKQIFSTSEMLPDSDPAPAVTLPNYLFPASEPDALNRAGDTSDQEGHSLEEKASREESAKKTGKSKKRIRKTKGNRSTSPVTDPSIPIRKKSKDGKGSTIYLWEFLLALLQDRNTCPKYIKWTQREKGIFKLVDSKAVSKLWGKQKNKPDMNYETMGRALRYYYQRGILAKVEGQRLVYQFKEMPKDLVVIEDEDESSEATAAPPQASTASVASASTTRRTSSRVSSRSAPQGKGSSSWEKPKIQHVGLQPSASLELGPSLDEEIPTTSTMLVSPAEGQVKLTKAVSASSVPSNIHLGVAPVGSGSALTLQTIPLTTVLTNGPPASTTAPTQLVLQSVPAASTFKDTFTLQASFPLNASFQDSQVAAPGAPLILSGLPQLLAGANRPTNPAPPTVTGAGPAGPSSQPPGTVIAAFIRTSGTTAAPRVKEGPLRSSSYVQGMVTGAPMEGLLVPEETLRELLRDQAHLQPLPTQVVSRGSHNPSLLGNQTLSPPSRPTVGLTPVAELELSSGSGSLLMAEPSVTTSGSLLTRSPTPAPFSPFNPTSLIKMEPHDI
# Summary of the method: as §1
# ELK4 = molecular target: T9, ELK4 (Homo sapiens, UniProt P28324-2 1-405); conditions: protein: recombinant; tags: N-terminal GST; dsDNA, one strand shown
# T9 sequence: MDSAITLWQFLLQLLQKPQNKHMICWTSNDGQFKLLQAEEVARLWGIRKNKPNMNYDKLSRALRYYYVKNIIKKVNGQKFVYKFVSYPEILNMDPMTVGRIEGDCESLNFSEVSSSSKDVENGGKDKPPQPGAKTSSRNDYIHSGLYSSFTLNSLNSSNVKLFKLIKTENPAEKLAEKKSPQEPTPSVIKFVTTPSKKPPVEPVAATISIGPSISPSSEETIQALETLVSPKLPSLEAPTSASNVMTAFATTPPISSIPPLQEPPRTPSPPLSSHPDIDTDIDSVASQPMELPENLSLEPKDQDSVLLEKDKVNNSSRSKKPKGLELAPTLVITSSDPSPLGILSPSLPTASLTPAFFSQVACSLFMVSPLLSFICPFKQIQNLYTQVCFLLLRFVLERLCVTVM
# Summary of the method: as §1
# ETV2 = molecular target: T10, ETV2 (Homo sapiens, UniProt O00321 1-342); conditions: protein: recombinant; tags: N-terminal GST; dsDNA, one strand shown
# T10 sequence: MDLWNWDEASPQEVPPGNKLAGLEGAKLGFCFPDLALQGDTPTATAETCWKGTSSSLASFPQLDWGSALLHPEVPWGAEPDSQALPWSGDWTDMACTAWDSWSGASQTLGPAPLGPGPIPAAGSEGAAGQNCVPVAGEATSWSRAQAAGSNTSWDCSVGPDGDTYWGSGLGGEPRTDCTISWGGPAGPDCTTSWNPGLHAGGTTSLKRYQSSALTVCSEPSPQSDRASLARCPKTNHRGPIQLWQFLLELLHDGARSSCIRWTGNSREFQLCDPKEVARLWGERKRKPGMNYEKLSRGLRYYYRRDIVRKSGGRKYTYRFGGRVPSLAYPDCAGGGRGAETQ
# Summary of the method: as §1
# ELF3 = molecular target: T11, ELF3 (Homo sapiens, UniProt P78545 1-371); conditions: protein: recombinant; tags: N-terminal GST; dsDNA, one strand shown
# T11 sequence: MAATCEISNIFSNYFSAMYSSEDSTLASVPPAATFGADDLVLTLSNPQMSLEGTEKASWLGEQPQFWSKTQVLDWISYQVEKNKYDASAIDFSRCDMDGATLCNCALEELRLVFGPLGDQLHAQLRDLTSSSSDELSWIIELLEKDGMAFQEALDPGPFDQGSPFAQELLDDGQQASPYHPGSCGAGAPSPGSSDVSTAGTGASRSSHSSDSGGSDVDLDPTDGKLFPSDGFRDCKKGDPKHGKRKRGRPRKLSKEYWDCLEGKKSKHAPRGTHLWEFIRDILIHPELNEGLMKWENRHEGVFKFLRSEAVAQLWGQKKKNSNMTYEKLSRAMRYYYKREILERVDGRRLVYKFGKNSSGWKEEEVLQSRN
# Summary of the method: as §1
# CRX = CRX (Homo sapiens, UniProt O43186 1-299); conditions: protein: recombinant; tags: N-terminal GST; dsDNA, one strand shown
# CRX, sequence (O43186 whole entry): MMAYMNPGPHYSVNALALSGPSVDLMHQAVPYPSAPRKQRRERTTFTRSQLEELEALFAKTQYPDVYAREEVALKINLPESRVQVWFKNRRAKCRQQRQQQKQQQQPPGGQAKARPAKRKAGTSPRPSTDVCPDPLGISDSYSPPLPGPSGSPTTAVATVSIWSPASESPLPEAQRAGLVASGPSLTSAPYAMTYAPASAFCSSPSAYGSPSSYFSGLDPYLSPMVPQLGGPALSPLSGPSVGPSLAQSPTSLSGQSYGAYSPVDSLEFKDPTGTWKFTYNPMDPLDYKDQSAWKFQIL
# Summary of the method: as §1
# ETV1 = ETV1 (Homo sapiens, UniProt P50549 1-477); conditions: protein: recombinant; tags: N-terminal GST; dsDNA, one strand shown
# ETV1, sequence (P50549 whole entry): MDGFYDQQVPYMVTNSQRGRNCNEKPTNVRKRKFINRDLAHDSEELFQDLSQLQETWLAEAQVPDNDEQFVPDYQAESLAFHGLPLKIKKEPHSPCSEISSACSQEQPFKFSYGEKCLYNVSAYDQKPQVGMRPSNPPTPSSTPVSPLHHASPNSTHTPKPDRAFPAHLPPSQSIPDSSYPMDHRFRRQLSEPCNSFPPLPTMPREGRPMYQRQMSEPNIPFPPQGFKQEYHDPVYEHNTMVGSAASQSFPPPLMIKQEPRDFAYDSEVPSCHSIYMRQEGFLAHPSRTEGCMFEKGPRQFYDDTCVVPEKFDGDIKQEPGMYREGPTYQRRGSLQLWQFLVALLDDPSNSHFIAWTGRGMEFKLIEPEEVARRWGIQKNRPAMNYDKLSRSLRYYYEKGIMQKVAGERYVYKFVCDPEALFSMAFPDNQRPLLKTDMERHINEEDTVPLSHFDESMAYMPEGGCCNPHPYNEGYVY
# Summary of the method: as §1
sequence,measurement,setting,value
ATATCG,binding signal,FLI1,"1.09 fold enrichment (6-mer frequency, TF over GST control)"
same,binding signal,ELK1,"1.16 fold enrichment (6-mer frequency, TF over GST control)"
same,binding signal,GABPA,"1.14 fold enrichment (6-mer frequency, TF over GST control)"
same,binding signal,ERG,"1.08 fold enrichment (6-mer frequency, TF over GST control)"
same,binding signal,ELF1,"1.16 fold enrichment (6-mer frequency, TF over GST control)"
same,binding signal,EHF,"1.13 fold enrichment (6-mer frequency, TF over GST control)"
same,binding signal,SPI1,"1.23 fold enrichment (6-mer frequency, TF over GST control)"
same,binding signal,SPIB,"1.17 fold enrichment (6-mer frequency, TF over GST control)"
same,binding signal,ELK3,"1.19 fold enrichment (6-mer frequency, TF over GST control)"
same,binding signal,FEV,"1.1 fold enrichment (6-mer frequency, TF over GST control)"
same,binding signal,ETV5,"1.16 fold enrichment (6-mer frequency, TF over GST control)"
same,binding signal,HSF1,"1.14 fold enrichment (6-mer frequency, TF over GST control)"
same,binding signal,SPIC,"1.07 fold enrichment (6-mer frequency, TF over GST control)"
same,binding signal,ELF4,"1.22 fold enrichment (6-mer frequency, TF over GST control)"
same,binding signal,ELK4,"1.21 fold enrichment (6-mer frequency, TF over GST control)"
same,binding signal,ETV2,"1.18 fold enrichment (6-mer frequency, TF over GST control)"
same,binding signal,ELF3,"1.02 fold enrichment (6-mer frequency, TF over GST control)"
same,binding signal,CRX,"1.07 fold enrichment (6-mer frequency, TF over GST control)"
same,binding signal,ETV1,"1.22 fold enrichment (6-mer frequency, TF over GST control)"
